# Results taken from PubChem BioAssay AID2599 (Sanford-Burnham Center for Chemical Genomics, 2010).
# Hit rate of the full screen: of about 330,000 compounds, about 5,800 (1.8%) were called active.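 Rule for the calls: active = inhibition above about 50% at the single tested dose (limit read from the data); inactive = the rest.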 The full list was thinned out, with actives kept by preference.
# Target: Sentrin-specific protease 6 (Homo sapiens) (UniProt Q9GZR1)
# Test: inhibition of human SENP6 catalytic domain – biochemical, luminescence, uHTS, primary screen (AID 2599);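 note: plate controls were DMSO wells with enzyme for no effect and DMSO wells lacking enzyme for full effect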
# Settings: Recombinant SENP6 catalytic domain, aminoluciferin luminescence; at 10 µM; hits give high values
# Chain of Sentrin-specific protease 6 (Homo sapiens) (Q9GZR1 628-1112 limits assumed): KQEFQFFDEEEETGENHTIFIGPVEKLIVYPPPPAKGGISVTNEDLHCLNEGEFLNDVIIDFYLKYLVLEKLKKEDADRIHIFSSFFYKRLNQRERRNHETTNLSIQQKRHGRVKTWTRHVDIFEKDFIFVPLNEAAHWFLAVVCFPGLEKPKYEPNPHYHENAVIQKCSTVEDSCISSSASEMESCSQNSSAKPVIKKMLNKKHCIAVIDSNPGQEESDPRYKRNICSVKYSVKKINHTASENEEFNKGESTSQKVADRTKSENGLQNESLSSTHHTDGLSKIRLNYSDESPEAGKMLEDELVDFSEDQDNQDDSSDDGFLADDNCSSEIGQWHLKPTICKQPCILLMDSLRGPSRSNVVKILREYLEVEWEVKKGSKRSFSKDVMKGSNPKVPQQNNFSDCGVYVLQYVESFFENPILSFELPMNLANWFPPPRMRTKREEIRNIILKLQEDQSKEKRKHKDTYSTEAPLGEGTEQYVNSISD
row,SMILES,inhibition
1,COc1ccc(NC(=O)N2CCC3(CC2)OCCO3)c(OC)c1,-19.7% (inactive)
2,CC[N+](CC)(CC)CCCCCCCCCC[N+](CC)(CC)CC,-14.6% (inactive)
3,CCOC(=O)c1c(N)n(Cc2ccccc2)c2nc3ccccc3nc12,29.7% (inactive)
4,O=[N+]([O-])c1cnc2ccc3ccccc3c2c1,-4.31% (inactive)
5,O=C(Nc1cccc2ccccc12)N1CCC2(CC1)OCCO2,63.7% (active)
6,CCOC(=O)c1c(N)n(CCN2CCOCC2)c2nc3ccccc3nc12,-28.7% (inactive)
7,O=C(NC(=S)N1C[C@H]2C[C@H](C1)c1cccc(=O)n1C2)c1ccc(F)cc1,0.817% (inactive)
8,Cc1cc2ccccn2c1C(C[N+](=O)[O-])c1c(F)cccc1Cl (stereo not given),-24.7% (inactive)
9,CC(=O)N1CN2CN(C(C)=O)CC(C(=O)c3ccc(Br)cc3)(C2)C1,-9.66% (inactive)
10,C/C(CCc1c[nH]c2ccccc12)=N\O,-0.527% (inactive)
11,CCCCCCCCCCCCn1ccc(=N)cc1,-35.7% (inactive)
12,C/C(=N/O)c1ccc2ccc3ccccc3c2c1,53.8% (active)
13,COc1cc(Cn2c(N)c(C(=O)NCc3ccco3)c3nc4ccccc4nc32)cc(OC)c1OC,83.6% (active)
14,O=c1[nH]c(=O)n(-c2ccc(F)cc2)c(O)c1C=NCCN1CCCCC1,-0.13% (inactive)
15,O=C(c1cc(-c2ccncc2)nc2ccccc12)N1CCC2(CC1)OCCO2,5.91% (inactive)
